According to PubChem BioAssay (NCI):
Compounds without any hit were thinned out: in the full panel of roughly 83,000, 20% have a hit.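 Cell lines were cultured in 96-well plates, exposed to a single compound concentration, and assessed for percent growth 48 hours later.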 Activity calls are given as the source filed them. How the source made its calls: active means growth percent below 10; inactive means the rest.

Key:
Assay in all cases: NCI-60 one-dose screen, 48 h (100 = growth as untreated, 0 = no growth, -100 = all killed)
Settings in all cases: 10 µM unless noted
DU-145 prostate = test system: DU-145 prostate
K-562 leukemia = test system: K-562 leukemia
MALME-3M melanoma = test system: MALME-3M melanoma
MDA-MB-231 breast = test system: MDA-MB-231 breast
RXF 393 renal = test system: RXF 393 renal
SF-268 CNS = test system: SF-268 CNS
SF-295 CNS = test system: SF-295 CNS
SF-539 CNS = test system: SF-539 CNS
UACC-257 melanoma = test system: UACC-257 melanoma
M14 melanoma = test system: M14 melanoma

Measured: growth

NC(=NCCCCCCN=C(N)/N=C(\N)Nc1ccc(Cl)cc1)/N=C(\N)Nc1ccc(Cl)cc1
active: K-562 leukemia 8.11% | MDA-MB-231 breast 0.0954% | RXF 393 renal 1.06% | SF-295 CNS -9.13% | SF-539 CNS 0.167%
inactive: DU-145 prostate 33.2% | MALME-3M melanoma 26.7% | SF-268 CNS 20.8% | UACC-257 melanoma 33.7% | M14 melanoma 22.6%

C[C@@H]1C[C@@H]([C@@H](CC2CC(=O)NC(=O)C2)OC(=O)CC(=O)c2ccccc2)C(=O)[C@@H](C)C1
inactive: DU-145 prostate 11.8% | K-562 leukemia 17.7% | MDA-MB-231 breast 17.5% | SF-268 CNS 15.6% | M14 melanoma 10.9%
active: MALME-3M melanoma -0.912% | RXF 393 renal -13.7% | SF-295 CNS 4.68% | SF-539 CNS 5.1% | UACC-257 melanoma -4.59%

CCCCN=C(N)c1ccc(OCCSCCOc2ccc(C(N)=NCCCC)cc2)cc1
inactive: DU-145 prostate 55.3% | K-562 leukemia 40.9% | MALME-3M melanoma 39.3% | MDA-MB-231 breast 58.7% | RXF 393 renal 92.6% | SF-268 CNS 35.6% | SF-539 CNS 55% | UACC-257 melanoma 39.9% | M14 melanoma 81.6%
active: SF-295 CNS -36.4%

COc1cnc2c(c1)C(=O)c1c-2n(CCCNC2=NCCS2)c(=O)c2cc(F)ccc12
active: K-562 leukemia -34.4% | SF-295 CNS -5.74% | SF-539 CNS -13.2% | M14 melanoma 5.96%
inactive: DU-145 prostate 14.9% | MALME-3M melanoma 27.8% | MDA-MB-231 breast 51% | RXF 393 renal 35.1% | SF-268 CNS 23.2% | UACC-257 melanoma 21.8%

C[C@@H]1CN(c2nc3c(cc2F)c(=O)c(C(=O)O)cn3C(C)(C)C)C[C@H](C)N1
inactive: DU-145 prostate 114% | K-562 leukemia 90.8% | MALME-3M melanoma 91.3% | MDA-MB-231 breast 88.4% | SF-268 CNS 114% | SF-295 CNS 96.5% | SF-539 CNS 107% | UACC-257 melanoma 91.2% | M14 melanoma 98.8%
active: RXF 393 renal -17.3%

NS(=O)(=O)c1cc2c(cc1Cl)NC=NS2(=O)=O
inactive: DU-145 prostate 111% | K-562 leukemia 120% | MALME-3M melanoma 103% | MDA-MB-231 breast 113% | RXF 393 renal 121% | SF-268 CNS 109% | SF-295 CNS 104% | SF-539 CNS 103% | UACC-257 melanoma 104% | M14 melanoma 96.4%

O=C1C=CC(=O)N1c1ccccc1N1C(=O)C=CC1=O
inactive: DU-145 prostate 110% | K-562 leukemia 50.2% | MALME-3M melanoma 144% | MDA-MB-231 breast 92.6% | RXF 393 renal 111% | SF-268 CNS 97.7% | SF-295 CNS 125% | SF-539 CNS 100% | UACC-257 melanoma 115% | M14 melanoma 110%

CN1CCN(c2nc3scc(-c4ccccc4)c3c(=O)[nH]2)CC1
inactive: DU-145 prostate 103% | K-562 leukemia 95.9% | MALME-3M melanoma 86.4% | MDA-MB-231 breast 92% | RXF 393 renal 96.5% | SF-268 CNS 96.7% | SF-295 CNS 96.6% | SF-539 CNS 93.7% | UACC-257 melanoma 108% | M14 melanoma 97.6%

CCCCCN1C(=O)CCC1=O
inactive: DU-145 prostate 101% | K-562 leukemia 114% | MALME-3M melanoma 90.3% | MDA-MB-231 breast 109% | RXF 393 renal 122% | SF-268 CNS 93.3% | SF-295 CNS 101% | SF-539 CNS 102% | UACC-257 melanoma 99.4% | M14 melanoma 107%

COc1cc(/C=C/C(=O)CC(=O)/C=C/c2ccc(OC(=O)CCNC34CC5CC(CC(C5)C3)C4)c(OC)c2)ccc1OC(=O)CCNC12CC3CC(CC(C3)C1)C2
inactive: MALME-3M melanoma 38.6% | MDA-MB-231 breast 52.4% | SF-268 CNS 16.5% | SF-295 CNS 51% | UACC-257 melanoma 73.9% | M14 melanoma 16.5%
active: DU-145 prostate -7.16% | K-562 leukemia 7.62% | RXF 393 renal -37.7% | SF-539 CNS -18.2%

COc1ccc2c(c1)CC[C@@H]1[C@@H]2CC[C@]2(C)[C@@H](O)C(=O)C[C@@H]12
inactive: DU-145 prostate 104% | K-562 leukemia 94.2% | MALME-3M melanoma 148% | MDA-MB-231 breast 109% | RXF 393 renal 134% | SF-268 CNS 97.1% | SF-295 CNS 109% | SF-539 CNS 100% | UACC-257 melanoma 106% | M14 melanoma 110%

COc1cc(/C=C2\CN(C)CC3=C2Nc2nc(SC)[nH]c(=O)c2C3c2cc(OC)c(OC)c(OC)c2)cc(OC)c1OC (stereo not given)
inactive: MALME-3M melanoma 81.2% | MDA-MB-231 breast 37.6% | RXF 393 renal 69.7% | SF-268 CNS 37.4% | SF-295 CNS 63.8% | SF-539 CNS 34.8% | UACC-257 melanoma 53.9% | M14 melanoma 24.3%
active: DU-145 prostate 7.76% | K-562 leukemia 8.74%

COc1cc(/C=C\C(C)=N\Nc2ccccc2)ccc1O
inactive: DU-145 prostate 102% | K-562 leukemia 56.1% | MALME-3M melanoma 127% | MDA-MB-231 breast 76.8% | RXF 393 renal 108% | SF-268 CNS 76.4% | SF-295 CNS 85.5% | SF-539 CNS 88.1% | UACC-257 melanoma 79.2% | M14 melanoma 97.5%

CC[C@@H](c1ccc(O)c(O)c1)[C@@H](CC)c1ccc(O)c(O)c1
inactive: DU-145 prostate 110% | K-562 leukemia 31.8% | MALME-3M melanoma 39.2% | MDA-MB-231 breast 89.7% | RXF 393 renal 71.5% | SF-268 CNS 98% | SF-295 CNS 130% | SF-539 CNS 102% | UACC-257 melanoma 101% | M14 melanoma 62.4%
